Where “and” joins values, the source holds several entries; their conditions need not be identical. Equal entries are not always repeated.
Assays:
Settings in all cases: concentration: 10 µM; 24 h
[1] = system: HCC1569; assay: cell number relative to DMSO (% of DMSO); higher = more cells (less growth inhibition / toxicity)
How it was run: (§1)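 H1.0 nuclear intensity or cell number is stated as percent of the plate control, based on the median of replicates, and HCC1569 values were smoothed for positional effects. These came from HCC1569 and TDF cells treated with compounds at 10 µM for 24 h at 37 °C in triplicate, then fixed in 3.7% formaldehyde and stained with a rabbit anti-H1.0 antibody, an AlexaFluor 647 secondary and DAPI.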

[2] = system: TDF; assay: as above
How it was run: as §1

[3] = system: TDF; assay: H1.0 immunofluorescence intensity relative to DMSO (% of DMSO); higher = stronger H1.0 induction, active = 120 or more
How it was run: as §1

[4] = system: HCC1569; assay: H1.0 immunofluorescence intensity relative to DMSO (% of DMSO); higher = stronger H1.0 induction, active = 140 or more
How it was run: as §1
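Wherever H1.0 immunofluorescence intensity relative to DMSO is given: TDF is a line of transformed human dermal fibroblasts of mesenchymal origin.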
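Wherever cell number relative to DMSO is given: TDF denotes transformed human dermal fibroblasts of mesenchymal origin.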

Structure (SMILES) | cell number [1] | cell number [2] | H1.0 immunofluorescence intensity [3] | H1.0 immunofluorescence intensity [4]
Cc1ccc(-c2nn(C(C)(C)C)c3ncnc(N)c23)cc1 | 69.8 | 109 | 94.8 (inactive) | 188 (active)
CN1CCCC1c1cccnc1.Cc1ccc(C(=O)OC(C(=O)O)C(OC(=O)c2ccc(C)cc2)C(=O)O)cc1 (stereo not drawn) [(+)-Nicotine (+)-di-p-toluoyl tartrate] | 102 | 109 | 88.1 (inactive) | 99.5 (inactive)
CCCCCCCCCCCCCCCCOP(=O)([O-])OCC[N+](C)(C)C [Miltefosine] | 97.1 | 109 | 92.7 (inactive) | 113 (inactive)
CC1(C)CCC2(C(=O)O)CCC3(C)C(=CCC4C5(C)CCC(O)C(C)(C)C5CCC43C)C2C1 (stereo not given) [Oleanolic acid] | 101 | 91.6 | 101 (inactive) | 89.8 (inactive)
COc1nccc(-c2c(-c3ccc(F)cc3)ncn2C2CCC(O)CC2)n1 (stereo not given) | 100 | 112 | 85.5 (inactive) | 117 (inactive)
COC(=O)C(C)(N)Cc1ccc(O)cc1.Cl (racemic) [alpha-Methyl-DL-tyrosine methyl ester hydrochloride] | 101 | 103 | 93 (inactive) | 94.3 (inactive)
CC(C)=CCC(O)C1=CC(=O)c2c(O)ccc(O)c2C1=O (stereo not given) [Shikonin] | 27 | 38.8 | 119 (inactive) | 111 (inactive)
CC1=c2[nH]c3c(c2CCN1)C=CC(=O)C=3.Cl.O.O | 98.2 | 89 | 97.7 (inactive) | 144 (active)
CS(=O)(=O)O.N=C(N)SCCc1ccc(OCc2ccc([N+](=O)[O-])cc2)cc1 | 88.6 | 78.2 | 125 (active) | 158 (active)
COc1cc2c(N3CCN(C(=O)Nc4ccc(OC(C)C)cc4)CC3)ncnc2cc1OCCCN1CCCCC1 [Tandutinib] | 101 | 100 | 97.9 (inactive) | 99.5 (inactive)
CCC1(O)C(=O)OCc2c1cc1n(c2=O)Cc2cc3c(CN(C)C)c(O)ccc3nc2-1.Cl (stereo not given) [Topotecan.HCl] | 65.7 | 17.1 | 154 (active) | 96.3 (inactive)
CCCCCCCCCCCCCCC(C(=O)O)=C(C)C(=O)O [Chaetomellic acid A] | 102 | 93.6 | 104 (inactive) | 100 (inactive)
c1cc(OCCN2CCCCC2)cc(-c2n[nH]c3ccc(-c4ncn[nH]4)cc23)c1 | 88.3 | 107 | 84.6 (inactive) | 115 (inactive)
Nc1c2c(nc3ccccc13)CCCC2 [Tacrine] | 102 | 97.1 | 95.7 (inactive) | 109 (inactive)
CC(Cc1ccc(O)c(O)c1)C(C)Cc1ccc(O)c(O)c1 (stereo not given) | 72.5 and 72.1 | 108 and 87.9 | 100 (inactive) and 95.2 (inactive) | 116 (inactive) and 122 (inactive)
O=C1CC(c2ccc(O)c(O)c2)Oc2c1ccc(OC1OC(CO)C(O)C(O)C1O)c2O (stereo not given) [Flavanomarein] | 102 | 98.6 | 94.9 (inactive) | 99.9 (inactive)
CNc1cc2c(Nc3cccc(Br)c3)ncnc2cn1 | 87.2 | 95.7 | 91.3 (inactive) | 135 (inactive)
CC(N)(Cc1ccc(O)cc1)C(=O)O [L-alpha-Methyl-p-tyrosine] | 107 | 111 | 92.6 (inactive) | 90.6 (inactive)
N=C(N)c1ccc(OCCCCCOc2ccc(C(=N)N)cc2)cc1.O=S([O-])OCCO.O=S([O-])OCCO [Pentamidine isethionate] | 93.1 | 90.6 | 103 (inactive) | 97.2 (inactive)
Oc1cc(O)cc(/C=C/c2ccc(Br)cc2)c1 [5-[(E)-2-(4-bromophenyl)ethenyl]-1,3-benzenediol] | 93.1 | 98.8 | 95.4 (inactive) | 127 (inactive)
CCOc1nc2cccc(C(=O)O)c2n1Cc1ccc(-c2ccccc2-c2nn[nH]n2)cc1 [Candesartan] | 104 | 97.2 | 99.8 (inactive) | 99.7 (inactive)
COCCCCC(=NOCCN)c1ccc(C(F)(F)F)cc1.O=C(O)C=CC(=O)O [Fluvoxamine maleate] | 98.6 | 97.1 | 95.3 (inactive) | 92.4 (inactive)
COc1c(OCCCCN2CCN(C)CC2)cc(O)c2c(=O)cc(-c3ccccc3)oc12 | 25.3 | 34.9 | 133 (active) | 119 (inactive)
CC(N)=O [Acetamide] | 113 | 103 | 111 (inactive) | 106 (inactive)
O=[N+]([O-])c1ccc([O-])c(OS(=O)(=O)[O-])c1.[K+].[K+] [dipotassium 5-nitro-2-oxidophenyl sulfate] | 99.5 | 108 | 90.9 (inactive) | 100 (inactive)
